# From PubChem BioAssay
# This is one part of a sample in which hits are shown more often than they occur.
# Pf Dd2 growth: qHTS Primary assay for Inhibitors of Plasmodium falciparum Dd2 growth in vitro. AID 1347417, 2020. P. falciparum Dd2 growth, SYBR Green, 72 h. hit rate 4.3% among 120,000. Potency, µM (top dose mostly 28.9 µM), most hits filed as inhibitors; active = well fitted inhibition curve with a large enough effect; note: nearly all actives have a fitted effect of over 65% in size
#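 Readout: SYBR Green fluorescence, 485 nm excitation, 535 nm emission, after ~16 h lysis at 37C. Before that, Dd2-infected red cells (2.5% hematocrit) grew 72 h with compound, 29 uM top final concentration.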
# Numbers stand for hits; . = inactive; [ ] = another dose, or the depositor's remark.
SMILES,Pf Dd2 growth
COc1ccccc1N1CCN(C(=O)Cn2c(=O)nc(-c3ccccc3)c3ccccc32)CC1,11µM
Cc1ccc(C(=O)N2CCC(n3nccc3NC(=O)C3CCOC3)CC2)cc1C (stereo not given),.
CC1(C(=O)NCc2cccc(F)c2)CCCc2cnc(Nc3cccnc3)nc21 (stereo not given),.
Cc1ccc(Nc2nc3ccc(C(=O)c4ccccc4)cc3n3c(C)nnc23)c(C)c1,.
COC[C@@H]1CN(c2cnccn2)C[C@H]1C(=O)NCc1ccccc1F,.
CN1c2cc(C(=O)Nc3ccc(OC(F)(F)F)cc3)ccc2C(=O)N2CCCC21 (stereo not given),.
Cc1ccc(C(C)C)c(OCC(=O)Nc2cccc(-c3nc4ncccc4o3)c2)c1,.
CC(C)c1nc2c(c(-c3ccc(Cl)cc3)n1)CCN(Cc1cccnc1)CC2,11µM
COc1cccc(N2C(=O)NC(=NC3CCCCC3)C23CCCN(C(=O)c2ccccc2)C3)c1 (stereo not given),.
CN(C)c1nc(-c2ccncc2)nc2c1CCN(C(=O)c1cc(=O)[nH]c(=O)[nH]1)C2,.
O=C(CCNc1c(-c2cccc(F)c2)nc2cnccn12)NCc1ccccc1,.
CN(CCN1CCOCC1)C(=O)c1cc(COc2cccc(F)c2)[nH]n1,.
COc1ccc(C2c3[nH]c4ccccc4c3CCN2C(=O)CCC2CCCC2)cc1 (stereo not given),.
COc1cc(OC(F)(F)F)ccc1C(=O)N1CCC(C(=O)O)(c2ccccc2)CC1,.
CS(=O)(=O)N(Cc1cccnc1)C1CN(C(=O)CCCc2c[nH]c3ccccc23)C1,.
Cc1ccc2nc(CO[C@H]3CN(Cc4ccccn4)C[C@H]3F)[nH]c2c1,.
COc1cccc(CCC2CCCN(C3CCN(Cc4cccnc4)CC3)C2)c1 (stereo not given),8.9µM
Cc1ccc(C(=O)CC2(O)C(=O)N(Cc3ccccc3)c3ccc(Br)cc32)cc1 (stereo not given),10µM
CCNC(=O)CCc1c(C)nn(-c2cccc(C)c2)c1Oc1ccccc1,.
Cc1ccc(-n2nc3n(c2=O)CCN(C(=O)c2ccc(F)cc2)C3)cc1,.
CCn1cc(S(=O)(=O)c2cc(C)cc(C)c2)c(=O)c2cc(F)c(N3CCCCC3)cc21,.
Cc1cnc(-c2cccnc2)n1CC1CCN(CC2CC2)CC1,.
CC1(C)[C@H]2CC[C@@H](CNC(=O)c3ccc(C(F)(F)F)cc3)[C@@H]1C2,10µM
COc1ccc(CNC(=O)c2ccc(NC(=O)N3CCCCc4ccccc43)cc2)cc1,.
CC(=O)Nc1ccc(CN2CCC3(CC2)CC(=O)c2ccccc2O3)cc1,.
SMILES,Pf Dd2 growth
COCCNC(=O)c1c(C)oc2c1CN(Cc1cccc(F)c1)CC2,5µM
CCCCN(CC)CCNC(=O)c1cc2c(=O)[nH]c3ccccc3c2n1C,.
O=C1CN(C(=O)Cc2ccccc2)C(c2ccc(F)cc2)c2cc(Br)ccc2N1 (stereo not given),.
O=C(NCc1cccs1)c1ccc2c(c1)sc1nc(-c3ccc(F)cc3)cn12,.
CCOCC(=O)N1CCC(Cc2ccc(C(=O)N(C)C)cc2)CC1,.
COc1cc(NC(=O)c2oc3c(c2C)-c2nn(Cc4cccc(Cl)c4)cc2CC3)cc(OC)c1,.
O=C(O)CCC(=O)Nc1sc2c(c1C(=O)Nc1ccccc1)CCCCC2,.
O=C(O)c1ccc(C2CCCN(C(=O)CN3CCc4ccccc4C3)C2)cc1 (stereo not given),.
c1ccc(Nc2cc3c(cn2)CN(Cc2c[nH]c4ccccc24)CCN3)cc1,4.5µM
CCC(CC)NC(=O)C1CCN(c2cnn(CCOC)c(=O)c2)C1 (stereo not given),.
CC(C)N(Cc1ccccc1)C(=O)CN1C(=O)CSc2ccc(S(=O)(=O)N3CCCC3)cc21,7.9µM
COc1ccccc1N1CCN(c2ncc3c(n2)CCN(Cc2ccc(C)s2)C3)CC1,.
O=C(Cn1cc(C(=O)c2ccco2)c2ccccc21)Nc1ccccc1Cl,.
C#CCN[C@H]1C[C@@H]2c3[nH]c4ccccc4c3C[C@@H](C(=O)OC)N2[C@H](c2ccc(F)cc2)C1,13µM
CC(=O)N1CCC(N2CC[C@@H](CO)N(C)c3ncccc3C2)CC1,.
O=C(c1cc(F)ccc1F)N1CC2CC(C1)[C@H]1CCCC(=O)N1C2 (stereo not given in full),.
Cc1ccc(-c2ncc(C(=O)N(C)Cc3nc(CC(C)C)no3)c(=O)[nH]2)cc1,.
COCC(=O)N[C@@H]1CN(Cc2cccc(OC)c2OC)C[C@H]1CO,.
COC[C@@H]1CNC[C@H]1C(=O)NC1CC1,.
CCC(C)NC(=O)c1sc2nc(C)c(C(=O)Nc3ccc(C)cc3C)c(-c3ccccc3Cl)c2c1N (stereo not given),3.2µM
COc1ccc(NC(=O)CCS(=O)(=O)c2cc(Br)cc3c2N(C(C)=O)CC3)c(OC)c1,.
CCN(CC)C(=O)CCc1c(C)nn(-c2ccccc2C)c1Oc1cccc(F)c1,.
COCCN1C(=O)c2ccccc2C(C(=O)Nc2ccc(OC)cc2OC)C12CCCC2 (stereo not given),.
Cc1ccc(NC(=O)Cn2ccn3nc(-c4ccc(F)cc4)c(CO)c3c2=O)cc1F,.
COCc1ccc(C(=O)N2CCCC(CCc3cccc(OC)c3)C2)o1 (stereo not given),.
SMILES,Pf Dd2 growth
COc1ccc(C)cc1NC(=O)C(=O)NCC1(c2ccccc2)CCCC1,.
O=c1n(-c2ccc(F)cc2F)nc2n1CCN(CC1CC1)C2,.
COCC(=O)N1CCC(N2C(=O)C3(CCCCC3)C2c2ccccc2)CC1 (stereo not given),.
Cc1c(Cl)cccc1NC(=O)c1cnc(-c2ccccc2)nc1-c1ccncc1,.
CN(C)c1ccc(CN2CCC3(COc4ccccc4C(=O)N3)C2)cc1 (stereo not given),.
CC(=O)N1CCC(N2CCC([C@@H]3CNC[C@H]3CO)CC2)CC1,.
CCOc1ccc(CN2CCc3nc(N4CCN(c5ncccn5)CC4)ncc3C2)cc1OC,7.94µM
COC(=O)c1cc(NC(=O)c2ccc3c(c2)N(Cc2cccc(Cl)c2)C(=O)c2ccccc2S3=O)cc(C(=O)OC)c1 (stereo not given),3.16µM
O=C(NCCCN1CCc2ccccc2C1)C1Cn2cccc2C(=O)N1Cc1ccccc1 (stereo not given),0.891µM
O=C(CCc1c[nH]c2ccccc12)N1C[C@@H](CO)[C@H](c2ccccn2)C1,.
O=C(c1cc(-c2cccc(C(F)(F)F)c2)c2nncn2n1)N1CCOCC1,.
O=C(Nc1cc(Cl)ccc1Cl)c1ccc2c(c1)N(Cc1cccc(Cl)c1)C(=O)c1ccccc1S2=O (stereo not given),3.98µM
O=C(Nc1ccc2nc(SCCOc3ccccc3)sc2c1)c1cccs1,3.16µM
O=[S+]1([O-])NCC2(CCCN(Cc3ccc(F)cc3)C2)Oc2ncccc21 (stereo not given),.
O=C(NC[C@H]1O[C@@H]2C[C@@H](CC(=O)N3CCOCC3)O[C@@H]2[C@@H]1O)Nc1cccc(Cl)c1,.
O=C(NCc1ccc(F)cc1)C1CCc2nnc(C3CCN(C(=O)c4ccccc4)CC3)n21 (stereo not given),.
O=S(=O)(NC[C@H]1O[C@H](Cc2cc(CN3CCOCC3)on2)CC[C@@H]1O)c1ccccc1,.
Cc1ccc2nc3n(c2c1)[C@@H](CNCc1ccccc1)COC3,.
